Molecules are shown by their SMILES. “And” between values parts separate entries of the source, which are not always exact repeats. Identical values can stand only once. Inconclusive results are not listed. More than one record can exist for a structure, and the calls need not agree. The source made the active and inactive calls. Unless noted, calls follow the shape of the dose curve; as a rule, active = well fitted curve in the direction sought with a large enough effect in the repeat runs; inconclusive = weak or mixed curves; inactive = no such curve, though single readings can be large; an effect the other way counts as inactive or inconclusive.

These results are taken from PubChem BioAssay (Tox21).

A short description of test [1]: qHTS assay to identify small molecule agonists of H2AX (AID 1224845; active = well fitted activation curve with a large enough effect in the signal ratio in the repeat runs, not every such curve was filed as active; the % refers to the signal ratio). The method, boiled down:
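Wild-type CHO-K1 cells plated overnight, then exposed 3 hr at 37C to compounds at 15 concentrations (0.76% DMSO). Lysed, then HTRF anti-pH2AX(S139)-cryptate/anti-H2AX-d2 detection after 24 hr at room temperature; emissions 665 and 620 nm.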
(In general: qHTS replaces the single test concentration by a dilution series.)

Test [2] can be described thus: qHTS assay to identify small molecule agonists of the hypoxia (HIF-1) signaling pathway (AID 1224846; active = well fitted activation curve with a large enough effect in the signal ratio in the repeat runs, not every such curve was filed as active; the % refers to the signal ratio). The method, boiled down: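 ME-180 HRE-bla reporter cells; compounds in DMSO, 17 h at 37C; read-out beta-lactamase via CCF4-AM FRET.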
Test [3] can be described thus: qHTS assay to identify small molecule agonists of H2AX - cell viability counter screen (AID 1224847; calls by dose curve; also: top concentration of the series differs between compounds; nearly all actives have a fitted effect of over 30% in size). An outline of the steps: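 Quantitative HTS viability measurement: CHO-K1 wild-type cells in serum (10% FBS) medium, short 3 hr drug exposure at 37C with 0.76% DMSO, CellTiter-Glo luminescent detection.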
The nature of test [4]: qHTS RealTime-Glo MT Cell Viability Assay in HepG2 cells - 24 hour (AID 1224867). Also: nearly all actives have a fitted effect of over 50% in size. An outline of the steps: (§1)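 Viability was tracked continuously by NanoLuc luminescence from prosubstrate reduced by living HepG2 cells, at successive time points over 40 h of compound exposure. Cells with reagent were preincubated 5 h at 37 °C before compound addition.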
Test [5] is described as follows: qHTS RealTime-Glo MT Cell Viability Assay in HEK293 cells - 32 hour (AID 1224868). Also: nearly all actives have a fitted effect of over 50% in size. Also: potency is read from the fitted curve at half-maximal effect. An outline of the steps: (§2)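 Viability tracked continuously by luminescence as live cells reduce a prosubstrate for NanoLuc; HEK293 cells preincubated 5 h, compound-treated at 37 C, and read at 0, 8, 16, 24, 32 and 40 h.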
A short description of test [6]: A CellTox Green Cytotoxicity Assay to monitor cytotoxicity in HEK293 cells - 0 hour (AID 1224869). Also: nearly all actives have a fitted effect of over 50% in size. The method, boiled down: (§3)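 Real-time, in one plate: 600 HEK293 cells/well with dead-cell DNA dye, pinned compound after 5 h, 37 C incubation over 40 h; viable cells give no appreciable fluorescence.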
A short description of test [7]: qHTS RealTime-Glo MT Cell Viability Assay in HepG2 cells - 40 hour (AID 1224870). Also: nearly all actives have a fitted effect of over 50% in size. An outline of the steps: (§4)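 HepG2 cells mixed with RealTime-Glo MT reagents (NanoLuc plus cell-permeant prosubstrate) were seeded at 600 cells/well, incubated 5 h at 37 C/5% CO2, then pinned with compounds in DMSO; nonlytic luminescence tracked viability during 40 h treatment.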
The nature of test [8]: A CellTox Green Cytotoxicity Assay to monitor cytotoxicity in HEK293 cells - 40 hour (AID 1224871). Also: nearly all actives have a fitted effect of over 45% in size. An outline of the steps: as §3
Test [9] in a line: qHTS RealTime-Glo MT Cell Viability Assay in HEK293 cells - 16 hour (AID 1224872). Also: nearly all actives have a fitted effect of over 50% in size. Also: potency is read from the fitted curve at half-maximal effect. The method, boiled down: as §2
A short description of test [10]: qHTS RealTime-Glo MT Cell Viability Assay in HEK293 cells - 40 hour (AID 1224874). Also: nearly all actives have a fitted effect of over 50% in size. Also: potency is read from the fitted curve at half-maximal effect. Conditions: RealTime-Glo luminescence; max response: stronger effect = lower value. An outline of the steps:
(§5)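 Kinetic, non-lysing viability readout. Seed HEK293 (600/well) with reagent, incubate 5 h at 37 C/5% CO2, pin 23 nL compound in DMSO, incubate at 37 C, read luminescence at 0, 8, 16, 24, 32, 40 h.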

The nature of test [11]: A CellTox Green Cytotoxicity Assay to monitor cytotoxicity in HepG2 cells - 16 hour (AID 1224876). Also: nearly all actives have a fitted effect of over 45% in size. Also: potency is read from the fitted curve at half-maximal effect. The method, boiled down: (§6)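 Cytotoxicity was tracked as dead-cell DNA fluorescence in HepG2 cells treated with test compounds at 37 C; each time-point value comes from one kinetic series spanning 0, 8, 16, 24, 32 and 40 h.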
The nature of test [12]: qHTS RealTime-Glo MT Cell Viability Assay in HepG2 cells - 32 hour (AID 1224877). Also: nearly all actives have a fitted effect of over 55% in size. The method, boiled down:
as §1

Test [13] is described as follows: A CellTox Green Cytotoxicity Assay to monitor cytotoxicity in HepG2 cells - 24 hour (AID 1224878). Also: nearly all actives have a fitted effect of over 45% in size. Also: potency is read from the fitted curve at half-maximal effect. The method, boiled down:
as §6

Test [14] in a line: A CellTox Green Cytotoxicity Assay to monitor cytotoxicity in HepG2 cells - 40 hour (AID 1224879). Also: nearly all actives have a fitted effect of over 40% in size. Also: potency is read from the fitted curve at half-maximal effect. An outline of the steps: as §6
A short description of test [15]: qHTS RealTime-Glo MT Cell Viability Assay in HEK293 cells - 0 hour (AID 1224880). Also: top concentration of the series differs between compounds; nearly all actives have a fitted effect of over 45% in size. An outline of the steps: as §5
Test [16] in a line: A CellTox Green Cytotoxicity Assay to monitor cytotoxicity in HEK293 cells - 32 hour (AID 1224881). Also: nearly all actives have a fitted effect of over 40% in size. An outline of the steps:
as §3

Test [17] can be described thus: qHTS RealTime-Glo MT Cell Viability Assay in HepG2 cells - 8 hour (AID 1224873). Also: nearly all actives have a fitted effect of over 55% in size. An outline of the steps: as §4
Test [18] in a line: A CellTox Green Cytotoxicity Assay to monitor cytotoxicity in HEK293 cells - 24 hour (AID 1224875). The method, boiled down: as §3
% is scaled to controls: 0 for no effect and ±100 for the full control effect.

Take `Cc1cc(CC(=O)O)n(C)c1C(=O)c1ccc(Cl)cc1`: the Potency result in [1], in test [3], in [4], in test [5], in [6] and in test [7] was “inactive” throughout. Besides, the Potency result in [8], in [9], in [11], in test [12], in test [13] and in test [14] was “inactive” in each case. Moreover, the Potency entry in test [15] and in test [16] was “inactive” in each case. In addition, the compound was classed as inactive in test [2]. Also, the max response in test [10] was -0.154% (inactive) and 2.14% (inactive).

For `CC1(C)C(=O)N(Cl)C(=O)N1Cl`, the Potency entry in test [1], in [3], in test [4], in test [5], in test [6] and in test [7] was “inactive” in each case. Further, the Potency entry in [8], in test [9], in test [17], in test [18], in test [11] and in [12] was “inactive” in each case. The Potency entry in test [13], in test [14], in test [15] and in test [16] was “inactive” throughout. Besides, the outcome in test [2] was inactive. The max response in test [10] is 1.41% (inactive) and 7.94% (inactive).

Take `CC(=O)OC/C=C(\C)CCC=C(C)C`: the Potency result in [1], in test [3], in test [4], in test [5], in test [6] and in test [7] was “inactive” each time. Moreover, the Potency entry in test [8], in [9], in test [18], in test [11], in test [12] and in test [13] was “inactive” each time. Moreover, the Potency result in test [14], in test [15] and in test [16] was “inactive” in each case. Also, the compound was called inactive in test [2]. Moreover, in test [10], the max response was -1.95% (inactive) and 0.392% (inactive).

For `CC(=O)OC[C@H]1O[C@@](COC(C)=O)(O[C@H]2O[C@H](COC(C)=O)[C@@H](OC(C)=O)[C@H](OC(C)=O)[C@H]2OC(C)=O)[C@@H](OC(C)=O)[C@@H]1OC(C)=O`, the Potency entry in test [1], in test [3], in test [4], in [5], in test [6] and in test [7] was “inactive” in each case. The Potency entry in test [8], in test [9], in [17], in [18], in test [11] and in test [12] was “inactive” each time. The Potency entry in test [13], in test [14], in [15] and in [16] was “inactive” in each case. In [2], the result was inactive. Further, the max response in test [10] is -0.774% (inactive) and 5.83% (inactive).

Regarding `Cc1cccc(C)c1[N+](=O)[O-]`, the Potency entry in [1], in test [3], in test [4], in [5], in test [6] and in test [7] was “inactive” throughout. Further, the Potency entry in test [8], in test [9], in test [17], in test [18], in test [11] and in [12] was “inactive” in each case. In addition, the Potency result in test [13], in test [14], in [15] and in test [16] was “inactive” each time. Further, in test [2], the outcome was inactive. For the same compound, the max response in [10] is -0.329% (inactive).

For `O=C1CCCCCCCCCCC1`, the Potency entry in test [1], in test [3], in test [4], in test [5], in [6] and in test [7] was “inactive” each time. For the same compound, the Potency entry in test [8], in test [17], in test [18], in [11], in [12] and in test [13] was “inactive” throughout. Moreover, the Potency entry in test [14] and in test [15] was “inactive” in each case. Besides, the compound was called inactive in test [2]. Further, the max response in test [10] was -9.58% (inactive) and -0.296% (inactive).

In the case of `CCCCC(=O)O`, the Potency result in test [1], in test [3], in test [4], in test [5], in test [6] and in [7] was “inactive” throughout. Moreover, the Potency entry in test [8], in [9], in [17], in test [18], in test [11] and in [12] was “inactive” in each case. Besides, the Potency entry in test [13], in [14], in test [15] and in [16] was “inactive” in each case. The result in test [2] was inactive. In [10], the max response was 6.05% (inactive) and 6.12% (inactive).

Consider `CCCCCNCCCCC`, for which the Potency result in test [1], in test [3], in [4], in [5], in test [6] and in test [7] was “inactive” in each case. The Potency result in [8], in test [9], in test [11], in test [12], in test [13] and in test [14] was “inactive” each time. The Potency result in test [15] and in test [16] was “inactive” in each case. The compound was called inactive in test [2]. Moreover, the max response in [10] was 4.14% (inactive) and 0.383% (inactive).

On to `CC(=O)CC(=O)N(C)C`, for which the Potency entry in [1], in [3], in test [4], in test [5], in test [6] and in [7] was “inactive” in each case. For the same compound, the Potency result in test [8], in test [9], in test [17], in [18], in test [11] and in test [12] was “inactive” in each case. Besides, the Potency entry in test [13], in test [14], in [15] and in test [16] was “inactive” in each case. In addition, the compound was classed as inactive in test [2]. In addition, in test [10], the max response is 0.701% (inactive) and 6.53% (inactive).

On to `NC(N)=S`, for which the Potency result in [1], in test [3], in [4], in test [5], in test [6] and in test [7] was “inactive” each time. In addition, the Potency result in test [8], in [9], in test [17], in test [18], in test [11] and in [12] was “inactive” throughout. Further, the Potency result in test [13], in [14], in [15] and in test [16] was “inactive” throughout. Besides, the outcome in test [2] was inactive. The max response in test [10] was 2.78% (inactive) and 0.322% (inactive).

With `Oc1ccc(Cc2ccccc2O)cc1`, the Potency entry in test [1], in [3], in test [4], in test [6], in test [7] and in test [8] was “inactive” throughout. Further, the Potency entry in test [17], in [18], in test [11], in test [12], in test [13] and in test [14] was “inactive” each time. In addition, the Potency entry in test [15] and in [16] was “inactive” in each case. In addition, the compound was called inactive in [2]. The Potency in test [5] is 19.7 µM (active); in [9] it was 15.5 µM (active); in [10], 14 µM (active) and 17.4 µM (active).

Regarding `CO[Si](CCCNCCN)(OC)OC`, the Potency entry in test [1], in test [3], in [4], in [5], in test [6] and in [7] was “inactive” each time. The Potency result in [8], in [9], in test [12], in test [15] and in [16] was “inactive” throughout. In addition, in test [2], the call was inactive. Moreover, the max response in test [10] was 4.43% (inactive) and -18.7% (inactive). The Potency entry in [11] is “inactive and 49 µM (active)”; in test [13] it was “inactive and 49 µM (active)”; in test [14], “inactive and 49 µM (active)”.

For `CN1CCCC1=O`, the Potency result in test [1], in [3], in test [4], in [5], in [6] and in test [7] was “inactive” in each case. Moreover, the Potency result in [8], in test [9], in [11], in test [12], in [13] and in test [14] was “inactive” in each case. Further, the Potency entry in test [15] and in [16] was “inactive” each time. In addition, the compound was classed as inactive in test [2]. Besides, the max response in [10] was 8.67% (inactive) and -2.64% (inactive).
